Test results as given in PubChem BioAssay (Tox21).
Results filed as inconclusive are left out. Where a call stands in place of a potency, no number is given. A number with no mark means an inactive call. Activity calls are given as the source filed them. Calls come from the whole dose curve; as a rule, active = well fitted activation curve with a large enough effect in the repeat runs; inconclusive = weak or mixed curves; inactive = flat fitted curve, though single readings scatter.

Test: A CellTox Green Cytotoxicity Assay to monitor cytotoxicity in HEK293 cells - 24 hour (AID 1224875); note: nearly all actives have a fitted effect of over 45% in size
Settings: CellTox Green fluorescence; series mostly up to 76.8 µM
Method in brief: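 Read-out: fluorescence of a cell-impermeant cyanine dye staining DNA of dead cells, proportional to cytotoxicity. HEK293, 600 cells/well with reagent, compound (23 nL DMSO) added after 5 h; reads at 0, 8, 16, 24, 32, 40 h.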

| SMILES | Potency | activity change |
| --- | --- | --- |
| CCN1CCCC1CN (configuration not stated) | inactive | – |
| N[C@@H](Cc1ccc(O)cc1)C(=O)O | – | 2.02% [at 6.97 µM, stronger effect = higher value] |
| CC(S)C(C)S (configuration not stated) | inactive | – |
| C/C(CC(C)C)=N\O | inactive | – |
| CC(O)CC(C)O (configuration not stated) | inactive | – |
| O=C(CN1CCNCC1)NC1CCCCC1 | inactive | – |
| O=C(O)CNC(=O)CNC(=O)CNC(=O)CSC(=O)c1ccccc1 | inactive | – |
| CCC(C)C(C)=O (configuration not stated) | inactive | – |
| O=C1CCCCO1 | inactive | – |
| Cc1ncc([N+](=O)[O-])n1CC(C)O (configuration not stated) | inactive | – |
| C=CCCCCCCCCC(=O)OCCCC | inactive | – |
| O=C[O][Al]([O]C=O)[O]C=O | inactive | – |
| CN1C[C@@H]2C[C@H]1CN2c1cc2c(cc1F)c(=O)c(C(=O)O)cn2C1CC1 | – | -6.09% [at 15.8 µM, stronger effect = higher value] |
| CC/C(C)=N\O[Si](C)(O/N=C(\C)CC)O/N=C(\C)CC | inactive | – |
| O/N=C/C=N/O | inactive | – |
| CCCCSCCCC | inactive | – |
| CC1(C)[C@H]2CC[C@](C)(C2)[C@H]1O | inactive | – |
| CN1CCOC(c2ccccc2)c2ccccc2C1 (configuration not stated) | inactive | – |
| N#Cc1ccccc1O | inactive | – |

| SMILES | Potency | activity change |
| --- | --- | --- |
| CC(Oc1cc(Cl)ccc1Cl)C(=O)O (configuration not stated) | inactive | – |
| C=CCCCC | inactive | – |
| CC(=O)O[C@@H]1CC2CCC1(C)C2(C)C (some centres not stated) | inactive | – |
| CCCCCCCCCCCCCCC(=O)NC(CO)CCCCCCCCCCCCCC (configuration not stated) | inactive | – |
| O=C(O)[C@H](O)c1ccccc1 | inactive | – |
| CCC(C)OC(C)CC (configuration not stated) | inactive | – |
| [O-][n+]1cccc(/C(Cl)=N/OC[C@@H](O)CN2CCCCC2)c1 | inactive | – |
| COS(=O)(=O)O | inactive | – |
| CCCSSCCC | inactive | – |
| C=C(C)C1CC=C(C)C(=O)C1 (configuration not stated) | inactive | – |
| N#CCC(=O)NN | inactive | – |
| CCCCOC(=O)[C@H](C)O | inactive | – |
| CCCCCCCCCCCCCCCCCC#N | inactive | – |
| CC(C)NC(=O)c1ccc(C=O)cc1 | inactive | – |
| O=NN(CCCl)C(=O)NC1CCCCC1 | inactive | – |
| CC(C)Nc1ccccc1 | inactive | – |
| C/C=C(\C)C(C)=O | inactive | – |
| COc1c2occc2c(OC)c2c(=O)cc(C)oc12 | inactive | – |
